According to PubChem BioAssay (NCI):
About 83,000 compounds went through this panel and 20% of them were active in at least one assay; those are over-represented in the sample as a whole.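 Compound tested at a single concentration for 48 hours in 96-well plates; a percent growth value below 10 was scored as active.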 Unmarked numbers belong to inactive results. Active and inactive are the calls of the source.

Tests used:
Experiment in all cases: NCI-60 one-dose screen, 48 h (100 = growth as untreated, 0 = no growth, -100 = all killed)
Conditions in all cases: 10 µM unless noted
[1] = system: SK-MEL-2 melanoma
[2] = system: EKVX NSCLC
[3] = system: SN12C renal
[4] = system: UO-31 renal
[5] = system: TK-10 renal
[6] = system: ACHN renal
[7] = system: CAKI-1 renal
[8] = system: CCRF-CEM leukemia
[9] = system: MOLT-4 leukemia
[10] = system: SR leukemia
[11] = system: RPMI-8226 leukemia
[12] = system: OVCAR-8 ovarian
[13] = system: OVCAR-5 ovarian
[14] = system: SK-OV-3 ovarian
[15] = system: IGROV1 ovarian
[16] = system: OVCAR-3 ovarian
[17] = system: HS 578T breast
[18] = system: NCI/ADR-RES ovarian
[19] = system: OVCAR-4 ovarian
[20] = system: A498 renal

COc1cccc(-c2nc3occn3c2-c2ccnc(NCCNS(=O)(=O)c3cccc4ccccc34)n2)c1
growth [1]: 107% | growth [2]: 114% | growth [3]: 103% | growth [4]: 85.7% | growth [5]: 123% | growth [6]: 99.6% | growth [7]: 86.6% | growth [8]: 123% | growth [9]: 97.4% | growth [10]: 110% | growth [11]: 102% | growth [12]: 97.4% | growth [13]: 123% | growth [14]: 83.5% | growth [15]: 89% | growth [16]: 103% | growth [17]: 105% | growth [18]: 98.8%

Cc1cc2nc3c4cccc(O)c4n(CCN(C)C)c3nc2cc1C
growth [1]: 54.2% | growth [2]: 42.2% | growth [3]: 29.6% | growth [4]: 6.09% (active) | growth [5]: 72.8% | growth [6]: 8.22% (active) | growth [7]: 13.2% | growth [8]: 27% | growth [9]: 6.01% (active) | growth [10]: 4.12% (active) | growth [11]: -5.71% (active) | growth [12]: 38% | growth [13]: 55.3% | growth [19]: 44.4% | growth [14]: 46.3% | growth [16]: 45.4% | growth [17]: 72.8% | growth [18]: 32.3%

O=C(Cc1ccccc1)NNc1nc(Cl)nc(N2CCN(C(c3ccccc3)c3ccccc3)CC2)n1
growth [1]: 99.8% | growth [2]: 91.9% | growth [3]: 97.1% | growth [4]: 96.7% | growth [5]: 96% | growth [6]: 94.9% | growth [7]: 84.4% | growth [8]: 11.1% | growth [9]: 36.3% | growth [10]: 10.7% | growth [11]: 101% | growth [12]: 91.8% | growth [13]: 94.8% | growth [14]: 105% | growth [15]: 64.5% | growth [16]: 101% | growth [17]: 98.9% | growth [18]: 102%

N#Cc1c(NC(=O)NCc2ccccc2)sc2c1CCCCC2
growth [1]: 39.1% | growth [2]: 39.3% | growth [3]: 30.3% | growth [4]: 46.7% | growth [5]: 41.1% | growth [6]: 43.4% | growth [7]: 29.8% | growth [8]: 14.7% | growth [9]: 18% | growth [10]: 29.5% | growth [11]: 14.8% | growth [12]: 21.8% | growth [13]: 43.5% | growth [19]: 43% | growth [14]: 25% | growth [16]: -17.6% (active) | growth [17]: 9.89% (active) | growth [18]: 17.2%

Cn1c2ccccc2c2c3c(c4c5ccccc5n(C)c4c21)C(=O)OC3
growth [1]: 107% | growth [2]: 88.1% | growth [3]: 92.3% | growth [4]: 61% | growth [5]: 135% | growth [6]: 87.3% | growth [7]: 82.6% | growth [8]: 98.4% | growth [9]: 89.7% | growth [10]: 83.9% | growth [11]: 89.9% | growth [12]: 98.6% | growth [13]: 95.9% | growth [14]: 100% | growth [15]: 78% | growth [16]: 102% | growth [17]: 97.4% | growth [18]: 95.5%

CCOC(=O)[C@@H](C)C[C@H](Cc1ccccc1)NC(=O)c1csc([C@@H](C[C@H](C(C)C)N(C)C(=O)[C@@H](NC(=O)[C@H]2C[C@H](O[Si](C)(C)C(C)(C)C)CCN2C)C(C)C)OC(C)=O)n1
growth [1]: -21.2% [9.25 µM] (active) | growth [2]: 24.1% [9.25 µM] | growth [3]: 3.13% [9.25 µM] (active) | growth [4]: 8.06% [9.25 µM] (active) | growth [5]: 12.1% [9.25 µM] | growth [6]: 5.74% [9.25 µM] (active) | growth [7]: 15.9% [9.25 µM] | growth [8]: 0.176% [9.25 µM] (active) | growth [9]: 1.33% [9.25 µM] (active) | growth [10]: -13.9% [9.25 µM] (active) | growth [11]: -32.7% [9.25 µM] (active) | growth [12]: -2.84% [9.25 µM] (active) | growth [13]: 9.08% [9.25 µM] (active) | growth [19]: 17.3% [9.25 µM] | growth [14]: -2.86% [9.25 µM] (active) | growth [16]: 1.08% [9.25 µM] (active) | growth [17]: -17.7% [9.25 µM] (active) | growth [18]: -3.17% [9.25 µM] (active)

CN1CCC(=C(c2ccccc2)c2ccccc2)C(c2ccccc2)C1 (centres undefined)
growth [1]: 102% | growth [2]: 89% | growth [3]: 99.4% | growth [4]: 84.9% | growth [5]: 96.2% | growth [6]: 93.1% | growth [7]: 66.4% | growth [8]: 105% | growth [9]: 92.1% | growth [10]: 96.5% | growth [11]: 103% | growth [12]: 99.3% | growth [13]: 90% | growth [14]: 115% | growth [15]: 81.7% | growth [16]: 113% | growth [17]: 103% | growth [18]: 83.4%

O=S(=O)(NCCNc1nccc(-c2c(-c3cccc(O)c3)nc3occn23)n1)c1ccc(Cl)cc1
growth [1]: 83.4% | growth [2]: 125% | growth [3]: 100% | growth [4]: 110% | growth [5]: 143% | growth [6]: 98.5% | growth [7]: 79.6% | growth [8]: 106% | growth [9]: 103% | growth [10]: 106% | growth [11]: 105% | growth [12]: 105% | growth [13]: 143% | growth [19]: 126% | growth [14]: 99.8% | growth [17]: 108% | growth [18]: 109%

CC(Oc1ccc(C(=O)O)cc1C(F)(F)F)c1ccc(Oc2ccccc2)cn1 (centres undefined)
growth [1]: 123% | growth [2]: 103% | growth [3]: 98.3% | growth [4]: 79.2% | growth [5]: 99.5% | growth [6]: 104% | growth [7]: 95.9% | growth [8]: 101% | growth [9]: 106% | growth [10]: 71.7% | growth [11]: 99.9% | growth [12]: 96.6% | growth [13]: 102% | growth [14]: 124% | growth [15]: 98.4% | growth [16]: 104% | growth [17]: 99.6% | growth [18]: 75.2%

c1ccc(-c2cn3c(ccc4ccccc43)n2)cc1
growth [1]: 40.3% | growth [2]: 73.2% | growth [3]: 60.8% | growth [4]: 48.9% | growth [5]: 89.5% | growth [6]: 79.5% | growth [7]: 38.6% | growth [8]: 65.1% | growth [9]: 57.8% | growth [10]: 20.9% | growth [11]: 62.5% | growth [12]: 71.4% | growth [13]: 77.2% | growth [19]: 91.5% | growth [14]: 77.1% | growth [16]: 56.3% | growth [17]: 67.8% | growth [18]: 35.7%

CCOC(=O)CC1CSC(N/N=C/c2ccc(-n3cccn3)cc2)=N1 (centres undefined)
growth [1]: 113% | growth [2]: 108% | growth [3]: 100% | growth [4]: 90.9% | growth [6]: 109% | growth [7]: 102% | growth [20]: 97.8% | growth [8]: 94.1% | growth [9]: 97.3% | growth [10]: 98.3% | growth [11]: 99.1% | growth [12]: 97.8% | growth [13]: 115% | growth [19]: 109% | growth [14]: 111% | growth [15]: 114% | growth [16]: 110% | growth [17]: 97.8% | growth [18]: 101%

O=C1c2ccc3c4c(ccc(c24)C(=O)N1CCCNCc1ccccc1)C(=O)N(CCCNCc1ccccc1)C3=O
growth [1]: -82.9% (active) | growth [2]: -39.2% (active) | growth [3]: -88% (active) | growth [4]: -48.6% (active) | growth [6]: -53.5% (active) | growth [7]: -19.6% (active) | growth [8]: -30.5% (active) | growth [9]: -32.3% (active) | growth [10]: -47.2% (active) | growth [11]: -36.7% (active) | growth [12]: -50.7% (active) | growth [13]: -20.6% (active) | growth [19]: -97.2% (active) | growth [14]: -11.4% (active) | growth [15]: -23.4% (active) | growth [16]: -63.4% (active) | growth [17]: -32.3% (active) | growth [18]: -26.5% (active)

O=C(Nc1cccc(C2=NCCN2)c1)c1ccc(-c2ccc(C(=O)Nc3cccc(C4=NCCN4)c3)cc2)cc1
growth [1]: 105% | growth [2]: 95.8% | growth [3]: 61.7% | growth [4]: 99.1% | growth [6]: 98.4% | growth [7]: 107% | growth [8]: 89.1% | growth [9]: 80.9% | growth [10]: 72.4% | growth [11]: 24.8% | growth [12]: 80.7% | growth [13]: 88.5% | growth [19]: 96.6% | growth [14]: 111% | growth [15]: 88.7% | growth [16]: 121% | growth [17]: 97.6% | growth [18]: 104%

CCOC(=O)c1cc(C(=O)c2ccc(OC)c(OC)c2)n2c1ccc1ccccc12
growth [1]: 104% | growth [2]: 76.1% | growth [3]: 83.7% | growth [4]: 58.4% | growth [6]: 91% | growth [7]: 64.6% | growth [20]: 97.1% | growth [8]: 94% | growth [9]: 89.6% | growth [10]: 86.5% | growth [11]: 80% | growth [12]: 94.7% | growth [13]: 104% | growth [19]: 91.9% | growth [14]: 93% | growth [15]: 58.6% | growth [16]: 99.6% | growth [17]: 93.8% | growth [18]: 91.5%

c1ccc2cc(Cn3c(-c4cccc5ccccc45)[n+](Cc4ccc5ccccc5c4)c4c5ccccc5c5ccccc5c43)ccc2c1
growth [1]: -72.5% (active) | growth [2]: -77.2% (active) | growth [3]: -82% (active) | growth [4]: -89.2% (active) | growth [6]: -92.6% (active) | growth [7]: -96.7% (active) | growth [8]: -17.4% (active) | growth [9]: -55.3% (active) | growth [10]: -56% (active) | growth [11]: -38.7% (active) | growth [12]: -67% (active) | growth [13]: -76.7% (active) | growth [19]: -80% (active) | growth [14]: -79.4% (active) | growth [15]: -71.8% (active) | growth [16]: -89.4% (active) | growth [17]: -42.1% (active) | growth [18]: 17.7%

O=C(Cc1ccc(/C=C/C(=O)c2nccs2)cc1)Nc1ccccc1
growth [1]: 105% | growth [2]: 103% | growth [3]: 91.9% | growth [4]: 89.1% | growth [6]: 96.5% | growth [7]: 99.9% | growth [8]: 14.4% | growth [9]: 6.27% (active) | growth [10]: 2.31% (active) | growth [11]: 67% | growth [12]: 90.5% | growth [13]: 99.9% | growth [19]: 97.2% | growth [14]: 112% | growth [15]: 91.7% | growth [16]: 88.9% | growth [17]: 88.5% | growth [18]: 101%
